Sm TGR block – qHTS Assay for the Inhibitors of Schistosoma Mansoni Peroxiredoxins; hit rate 3% among 360,000; Schistosoma mansoni thioredoxin glutathione reductase (TGR), Q962Y6; purified TGR, DTNB reduction, TNB absorbance 405 nm; AID 485364, 2010; Potency, µM (top dose mostly 114 µM), for the others: at the highest dose activity change, negative = inhibition, usual class: inhibitors; further: potency means the concentration at half of the fitted maximal effect; nearly all actives have a fitted effect of over 60% in size
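TGR 20 nM + NADPH 100 uM (dispensed conc.), cpd preinc 15 min RT; start with NADPH (500 uM addition) then DTNB (15 mM addition). Kinetic TNB absorbance, 405 nm filter. Four-parameter Hill fit across titration.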
HCMV antiviral – qHTS Assay for inhibitors of the human cytomegalovirus (HCMV) | HFF cells, HCMV-luciferase reporter, 72 h; active compounds read low | hit rate 4.5% among 410,000 | activity change, negative = inhibition, % at 57.5 µM; in the data active means activity change below about -60%; inconclusive means no clear call, values can overlap the other calls; inactive means above about -39%
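After 16 h attachment at 37C, HFF cells received test compound and HCMV-luciferase (1 PFU/cell); reporter luminescence read 72 h later, data normalized against buffer-only and known inhibitor Salinomycin.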
Giardia FBPA inh – qHTS Assay for Inhibitors of Fructose-1,6-bisphosphate Aldolase from Giardia Lamblia; A8B2U2; purified Giardia FBPA; Potency, µM (top dose mostly 59.6 µM), for the others: at the top dose activity, negative = inhibition, actives largely listed as inhibitors; hit rate 0.71% among 290,000; AID 2451, 2010; further: potency means the concentration at half of the fitted maximal effect; nearly all actives have a fitted effect of over 55% in size
Target sequence (A8B2U2 whole entry, looked up): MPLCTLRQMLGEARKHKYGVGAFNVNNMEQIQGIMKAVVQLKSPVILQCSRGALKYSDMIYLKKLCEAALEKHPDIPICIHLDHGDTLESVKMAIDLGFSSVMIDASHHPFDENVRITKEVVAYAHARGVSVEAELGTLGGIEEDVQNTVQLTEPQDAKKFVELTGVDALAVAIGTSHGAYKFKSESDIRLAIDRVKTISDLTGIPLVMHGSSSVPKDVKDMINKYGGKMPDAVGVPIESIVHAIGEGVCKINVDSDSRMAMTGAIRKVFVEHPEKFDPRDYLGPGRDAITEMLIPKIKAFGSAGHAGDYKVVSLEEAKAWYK
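Giardia FBPA (40 nM reagent) was preincubated 10 min at RT with compound (up to 57.5 uM final), then substrate plus GAPDH/TPI/NAD/arsenate coupling system with diaphorase/resazurin was added; resorufin fluorescence (525/598 nm) was read after 20 min.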
Pf growth 48h – Primary qHTS for delayed death inhibitors of the malarial parasite plastid, 48 hour incubation; P. falciparum luciferase growth in erythrocytes, 48 h; Potency, µM (series often up to 28.7 µM), without a hit: at the highest dose activity change, negative = inhibition, hits mostly inhibitors; hit rate 5.9% among 310,000; AID 504832, 2011; further: potency means the concentration at half of the fitted maximal effect
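Erythrocytes infected with P. falciparum carrying an integrated firefly luciferase reporter (2% hematocrit, 0.1% parasitemia final) were exposed to compounds in RPMI 1640 with 0.5% Albumax at 37 C, 5% CO2. Growth inhibition was scored as reduced luminescence.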
Pf growth 96h – Primary qHTS for delayed death inhibitors of the malarial parasite plastid, 96 hour incubation; hit rate 6.9% among 320,000; P. falciparum luciferase reporter growth, 96 h; AID 504834, 2011; Potency, µM (titrated, usually from 28.7 µM), inactives show at the top dose activity change, negative = inhibition, usual class: inhibitors; further: potency means the concentration at half of the fitted maximal effect
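Compounds incubated with erythrocytes infected by luciferase-expressing P. falciparum (2% hematocrit, 0.05% parasitemia final) for 96 hours, 37 C in 5% CO2. Growth inhibition scored as decreased luciferase luminescence.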
Starred values were filed as active, the others as inactive; ? = inconclusive; · = no result shown. In the library only some 14% were active in any assay of this set; here they are far more common. Unless noted, the call rests on the fitted dose curve; in most records, active means well fitted curve in the direction sought with a large enough effect; inconclusive means small, poorly fitted or top-dose-only effect, or another doubt; inactive means no such curve, though single readings can be large; an effect the other way counts as inactive or inconclusive. On the % scale 0 is the no-effect control and ±100 the full control effect.

SMILES	Sm TGR block	HCMV antiviral	Giardia FBPA inh	Pf growth 48h	Pf growth 96h
Cc1ccc(NC(=O)N2CCN(c3ncccc3C(F)(F)F)CC2)cc1	4.6%	-2.0	-4.6%	8.28µM*	13.1µM*
COc1ccc(CNC(=O)Nc2nc(C(N)c3ccccc3)cs2)cc1 (stereo not given)	·	-29.3	·	·	·
Cc1cc(NC(=O)c2n[nH]c(=O)c3ccccc23)ccc1Br	19.7%	-16.0	1.6%	24.7%	?
N#CCS(=O)(=O)c1cccc[n+]1[O-]	·	-2.3	·	·	·
NC1=NC(=O)/C(=C/c2cn(Cc3ccccc3)c3ccccc23)S1	7.2%	?	-28.5%	2.08µM*	?
CCOC(=O)CSc1cc(=O)n(CC)c2ccccc12	7.0%	-3.4	2.8%	9.1%	10.4µM*
O=C(NC(=S)NCc1ccco1)c1ccc(Br)cc1	50.1µM*	-36.6	?	30.6%	16.7%
CCSc1nc(-c2ccco2)ccc1C#N	11.2µM*	56.9	-0.6%	-1.6%	·
COc1cccc(NC(=O)CN(C)C(=O)c2cc(-c3ccc(C)o3)nc3ccccc23)c1	14.1µM*	-9.5	·	11.7µM*	9.28µM*
O=S(=O)(c1cccc(F)c1)N1CCC(c2nc3ccccc3s2)CC1	1.8%	-1.9	·	·	·
COc1ccc(NS(=O)(=O)c2cc(NC(=O)CC(C)(C)C)ccc2N2CCCC2)cc1	2.2%	-23.3	·	10.4µM*	13.1µM*
CNC(=O)c1sc2ncccc2c1-n1cccc1	2.2%	22.6	·	·	·
S=c1[nH]nc(-c2cc(-c3ccco3)[nH]n2)n1-c1ccccc1Cl	39.8µM*	22.3	?	0.3%	-19.4%
CCCN(CCC)CCNC(=O)CN1C(=O)COc2ccc(S(=O)(=O)N3CCC(C)CC3)cc21	2.7%	-4.7	·	·	·
CC(C)(C)OC(=O)N[C@@H](C(=O)OC(C)(C)C)c1ccc(Br)cc1	-6.3%	-25.5	·	?	?
CCOc1cc(/C=N\NC(=O)CN2CCOCC2)ccc1OCc1ccc(F)cc1	4.1%	16.7	1.0%	9.28µM*	11.7µM*
COCCNC(=O)c1c(N)n(-c2ccccc2)c2nc3ccccc3nc12	-23.5%	-21.5	-7.7%	?	?
CCOC(=O)COc1ccc(F)cc1C(=O)c1ccn2nc(-c3ccc(C)cc3)cc2n1	-1.9%	-16.4	·	·	·
CCC(C)c1ccc(O)c(NC(=O)c2cncc(Br)c2)c1 (stereo not given)	2.1%	-39.2	-6.2%	1.04µM*	-22.5%
O=C(Nc1cccnc1)c1ccc(Cl)c(S(=O)(=O)N2CCCC2)c1	-4.5%	?	2.9%	?	24.2%
CC(C)C[C@H]1CN([C@@H](CC(C)C)CN2CCCC2CN2C(=S)NC[C@@H]2Cc2ccc(O)cc2)C(=S)N1CC1CCCCC1 (stereo not given in full)	·	-107.4*	·	·	·
Cc1cccc(NC(=O)CN2C(=O)N/C(=C/c3cc(C)n(-c4ccncc4)c3C)C2=O)c1	2.2%	-24.6	-4.5%	-12.3%	?
COc1ccc(C(C)=O)cc1CSc1nnc(-c2ccc(Cl)cc2)n1-c1ccccc1	-20.0%	?	1.9%	?	9.28µM*
O=c1c2ccccc2nc(CSc2nnnn2-c2ccccc2)n1-c1ccccc1Cl	-6.1%	?	6.9%	?	11.7µM*
CCOc1cc(/C=C/c2ccc3cccc([N+](=O)[O-])c3n2)cc(Cl)c1O	-10.4%	?	-5.8%	9.28µM*	?
SMILES	Sm TGR block	HCMV antiviral	Giardia FBPA inh	Pf growth 48h	Pf growth 96h
COc1ccccc1N=CC1=C(O)CC(c2ccccc2)CC1=O (stereo not given)	-0.3%	-13.8	-8.9%	12.8%	13.1µM*
O=C(CCc1ccc(S(=O)(=O)NCc2ccccc2)cc1)N1CCN(Cc2ccc3c(c2)OCO3)CC1	5.7%	0.6	2.0%	?	?
CCn1cc(/C=C(\NC(=O)c2ccc(OC)c(OC)c2)C(=O)N2CCN(C)CC2)c2ccccc21	3.4%	1.8	-4.1%	?	10.4µM*
Cc1ccc(CN2CC(C(=O)N3CCN(S(=O)(=O)c4cccc(F)c4)CC3)CC2=O)cc1 (stereo not given)	-19.7%	-16.6	·	?	9.3%
CN(C)CCCOC(=O)C1c2ccccc2Oc2ccccc21	-0.4%	?	-0.5%	-6.9%	0.6%
CCOc1cc(CNc2ccc(O)cc2)cc(Br)c1OCc1ccccc1F	-15.1%	·	?	?	31.2%
COc1ccc(OCc2ccc(/C=N\NC(=O)c3sccc3C)o2)cc1	?	39.8	·	34.5%	34.7%
CC1Cc2ccccc2N1C(=O)CNc1ccccc1N1CCCCC1 (stereo not given)	-10.6%	?	-6.5%	?	13.1µM*
O=C(NC1CCN(Cc2ccccc2)CC1)c1ccccc1OCc1ccccc1Cl	8.6%	-62.7*	·	?	?
COc1cc(SC)ccc1C(=O)N1CC(C)OC(C)C1 (stereo not given)	?	-29.0	-2.3%	1.65µM*	-3.4%
N#Cc1cnn2c(=O)[nH]cnc12	·	28.6	·	·	·
CCOc1cccc2sc(NC(=O)CS(=O)(=O)c3ccc(C)cc3)nc12	0.2%	0.0	·	·	·
Cc1cc(C)n2nc(C(=O)OCC(=O)N(C)C3CCS(=O)(=O)C3)nc2n1 (stereo not given)	-2.0%	16.5	·	-9.8%	-9.1%
COc1ccccc1NC(=O)c1ccc(-n2cccn2)c([N+](=O)[O-])c1	25.1µM*	-20.5	-20.1%	-10.6%	-2.6%
COc1ccc(C(=O)NC(=O)COC(=O)C2CC2C)cc1 (stereo not given)	·	-30.5	·	·	·
COc1ccc(N2C(=O)CC(N3CCC(O)(c4cccc(C(F)(F)F)c4)CC3)C2=O)cc1 (stereo not given)	39.8µM*	15.3	13.2%	0.0%	10.1%
CCCCCCCCNS(=O)(=O)CCNC1CC1	·	-3.7	·	·	·
Cc1ccc(S(=O)(=O)CC(=O)N2CC(C)OC(C)C2)cc1 (stereo not given)	6.1%	-0.3	·	100.2%	34.8%
C#CCNc1c2c(nc3ncnn13)CC(C)CC2 (stereo not given)	22.4µM*	-101.3*	-0.8%	7.5%	24.9%
Cc1ccc(C)c(OCCC(=O)Nc2cccc(S(=O)(=O)N3CCCCC3)c2)c1	-0.6%	27.6	·	11.7µM*	?
CCN(CC)CCC(c1cc(OC)c(OC)c(OC)c1)c1c(OC)cc(OC)c2c1OC(=O)CC2c1ccc(N(C)C)cc1 (stereo not given)	·	·	0.5%	·	·
CCOC(=O)C1=C(C)OC(N)=C(C#N)C1c1cccs1 (stereo not given)	?	-12.1	-21.4%	-11.9%	-8.5%
CCN(C(=O)CN1C(=O)COc2ccc(S(=O)(=O)N3CCCCCC3)cc21)c1cccc(C)c1	-2.0%	-63.1*	0.0%	3.29µM*	?
CC1=CC(C)C(C(=O)O)C(C(=O)Nc2cccnc2)C1 (stereo not given)	·	-17.2	-2.6%	32.4%	-29.2%
Cc1ccccc1NC(=O)c1ccc(S(=O)(=O)N2CCCC2)cc1	-5.8%	20.5	0.4%	-4.0%	16.5%
COc1ccc(N2C(=O)/C(=C/c3ccc(C)o3)C(=O)NC2=S)cc1	1.26µM*	34.2	?	-2.3%	-5.8%
Cc1ccc(N(CC(=O)NC2CCCCC2C)S(=O)(=O)c2c(C)noc2C)cc1 (stereo not given)	-6.1%	16.1	·	?	9.28µM*

Bioassay records from PubChem.
